Most compounds without a hit are left out; they make up all but 2% or so of the library.
CHRM4 antagonist: human M4 muscarinic receptor antagonists, primary screen, CHO cells, Fluo-8 calcium fluorescence. Muscarinic acetylcholine receptor M4 (Homo sapiens), P08173. inhibition, % at 3 µM. AID 624125, 2012. CHO-hM4 cells, ACh EC80. 360,000 compounds, 0.73% hits;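 active means inhibition above its plate's cutoff, the mean inhibition of sample wells plus 3 SD, cut at about 27% in these data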;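 further: 0% = acetylcholine EC80 with DMSO and 100% = DMSO without agonist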
Target sequence (P08173 whole entry, looked up): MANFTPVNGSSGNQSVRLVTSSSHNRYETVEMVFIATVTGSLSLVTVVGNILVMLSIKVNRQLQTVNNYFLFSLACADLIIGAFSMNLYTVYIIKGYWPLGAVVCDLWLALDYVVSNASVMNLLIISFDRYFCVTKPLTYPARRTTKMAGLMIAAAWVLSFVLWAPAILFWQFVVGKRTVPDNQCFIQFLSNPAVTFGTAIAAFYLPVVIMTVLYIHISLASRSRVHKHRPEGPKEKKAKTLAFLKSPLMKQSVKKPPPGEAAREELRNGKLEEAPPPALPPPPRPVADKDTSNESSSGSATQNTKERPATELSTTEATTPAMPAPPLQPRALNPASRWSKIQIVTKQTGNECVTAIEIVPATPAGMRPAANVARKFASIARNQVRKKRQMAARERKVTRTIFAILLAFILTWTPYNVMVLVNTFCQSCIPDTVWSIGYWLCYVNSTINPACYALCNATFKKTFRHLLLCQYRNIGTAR
M1 PAM parental: nonselective calcium activators in parental CHO-K1 cells, primary screen, counter-screen for M1 PAM project, cell-based, Fluo-8 calcium fluorescence, full deck, 1536-well. activation, % at 3 µM. ATP EC20; 0% at ATP EC20, 100% at ATP max. 360,000 compounds, 0.02% hits;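 active means activation above the run cutoff, the mean activation of all test compounds plus 3 SD, cut at about 40% in these data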;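 further: peak over basal fluorescence ratio in a 140 s read after ATP addition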
CHRM4 agonist: human M4 muscarinic receptor agonists, primary screen, CHO-K1 cells, Fluo-8 calcium fluorescence; Muscarinic acetylcholine receptor M4 (Homo sapiens), P08173; CHO-K1 hM4/Gqi5; vehicle 0%, full acetylcholine response 100%; activation, % at 3 µM; 360,000 compounds, 0.14% hits; AID 624127, 2012;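 active means activation above the run mean over all test wells plus 3 SD, cut at about 32% in these data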;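 further: peak over basal fluorescence ratio per well then scaled between controls; 0% = DMSO wells and 100% = acetylcholine at EC100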
CHRM4 PAM: human M4 muscarinic receptor positive allosteric modulators, primary screen, CHO-K1 cells, Fluo-8 calcium fluorescence | CHO-K1 hM4/Gqi5, ACh EC20; 0% = ACh EC20, 100% = maximal ACh | AID 624126, 2012 | 360,000 compounds, 0.4% hits | activation, % at 3 µM | Muscarinic acetylcholine receptor M4 (Homo sapiens), P08173;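 active means activation above its plate's cutoff, the mean activation of sample wells plus 3 SD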
CHO-K1 Ca ag: counter-screen for M1 agonists: effect in parental CHO-K1 cells. 360,000 compounds, 0.48% hits. activation, % at 3 µM. Fluo-8 calcium fluorescence; scaled to maximal ATP response, vehicle zero; in the data active means activation above about 15%;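 further: untransfected CHO-K1 host cells lacking M1 receptor as counterscreen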
CHO-K1 Ca antag: counter-screen for M1 antagonists: effect in parental CHO-K1 cells; ATP-induced calcium, Fluo-8 fluorescence; inhibition, % at 3 µM; 360,000 compounds, 0.6% hits; AID 602250;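 active means inhibition above a per-plate cutoff, the plate's mean sample inhibition plus 3 SD, cut at about 24% in these data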;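 further: 0% = DMSO plus EC80 ATP and 100% = DMSO alone without ATP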
Numbers without * were called inactive; . = no result shown.

SMILES	CHRM4 antagonist	M1 PAM parental	CHRM4 agonist	CHRM4 PAM	CHO-K1 Ca ag	CHO-K1 Ca antag
COc1ccc(C(C(=O)Nc2ccc3c(c2)OCCO3)n2c(=O)c(-c3ccco3)nc3ccccc32)cc1 (centres undefined)	8	.	-1	3	.	.
COc1ccc(/C=N/NC(=O)CNc2n[nH]c(=O)[nH]c2=O)cc1OC	9	-8	0	-17	0	27*
O=C1NC(Cc2ccc(O)cc2)c2nc3ccccc3c(=O)n2-c2ncccc21 (centres undefined)	-16	-7	1	2	1	13
CC(C(=O)NCC1(c2ccccc2)CCCC1)N1CCOCC1 (centres undefined)	23	10	0	-14	1	-5
Cc1csc(NC(=O)Cc2ccc(Cl)cc2)n1	-13	6	1	-3	1	-9
Cc1cc(C(=O)OCC(=O)NCCc2ccccc2)c2ccccc2n1	9	-13	7	4	3	8
COc1cccc(CNCCc2c[nH]c3ccccc23)c1OCc1ccccc1	21	5	38*	-20	21*	12
CC1CCN(S(=O)(=O)c2cccc(C(=O)NC3CCS(=O)(=O)C3)c2)CC1 (centres undefined)	0	3	1	7	0	1
COc1ccc(C2(C)NC(=O)N(CC(=O)c3cc(C)n(C4CC4)c3C)C2=O)cc1 (centres undefined)	2	4	35*	1	30*	4
O=C(O)CN1C(=O)/C(=C/C=C/c2ccccc2)SC1=S	-6	-10	1	2	0	31*
CC(=O)Nc1cccc(Nc2nc(-c3ccccc3F)nc3ccccc23)c1	-4	14	11	-14	5	6
Nc1cccc(-c2csc(-n3ncc(C(=O)O)c3C(F)(F)F)n2)c1	-7	-3	0	17*	-1	2
COc1ccc(OCC(=O)Nc2nccs2)cc1	10	13	1	-3	17*	-5
COCCNc1nc(SC)nc2sc3c(c12)CCN(C)C3	6	10	1	-8	0	-12
COc1cccc(C2=NOC(C(=O)N3CCOCC3)C2)c1 (centres undefined)	9	-4	1	29*	0	-10
O=C1COc2ccc(C(=O)CSc3nnc(NCc4ccccc4)s3)cc2N1	6	6	19	-12	17*	4
CCC1CCCCN1CCCNC(=O)CSc1nc2nc(C)c(Cc3ccc(C)cc3)c(C)n2n1 (centres undefined)	26*	-22	1	-14	1	-3
CCCN=C1N(C)C[C@@H]2[C@@H]3C(=O)N(Cc4ccccc4)C(=O)[C@@H]3[C@](CC)(C(=O)OC)N12	-16	4	0	-1	0	-2
COc1cc(CN2CCC(C(=O)NC(c3ccc(-c4ccccc4)cc3)c3cnccn3)CC2)cc(OC)c1 (centres undefined)	-5	1	20	-10	2	-2
CC(C)(CC(=O)N1CCN(c2ccc(Cl)cc2)CC1)CC1=NS(=O)(=O)c2ccccc2N1	26*	-3	22	-18	5	11
CCOC(=O)c1c(NC(=O)CN(CC)CC)sc2c1CCN(C(=O)OCC)C2	-3	6	0	7	0	-19
COc1ccc(N(CC(=O)N/N=C/c2ccc(C(=O)O)cc2)S(=O)(=O)c2ccc(NC(C)=O)cc2)cc1	-8	25	0	22*	2	-14
CCc1ccc(C(=O)NNC(=O)CN2C(=O)NC3(CCCC3)C2=O)cc1	2	4	1	4	0	1
O=C(NCC(c1cccs1)N1CCOCC1)c1ccccc1NS(=O)(=O)c1ccc(Cl)c([N+](=O)[O-])c1 (centres undefined)	14	-7	19	-18	16*	22
COc1ccc(NC(=O)CC(NCc2ccccn2)C(=O)O)cc1 (centres undefined)	9	20	0	-3	18*	3
SMILES	CHRM4 antagonist	M1 PAM parental	CHRM4 agonist	CHRM4 PAM	CHO-K1 Ca ag	CHO-K1 Ca antag
Cc1nnnn1/C(=C\c1ccccc1)C(=O)OCC(=O)NC1CCCCC1	7	-7	7	-8	5	10
O=Cc1cccc(OCc2cccc3ccccc23)c1	2	-32	-1	-1	0	1
COc1ccc(OCCCC(=O)OCC(=O)N2CCN(S(=O)(=O)c3ccc(C)cc3C)CC2)cc1	-1	5	12	4	10	2
O=[N+]([O-])c1ccc(C[n+]2ccccc2)cc1	3	-15	0	25*	-1	0
CC(C)c1ccccc1NC(=O)COc1ccc(C(=O)NCCc2ccccc2)cc1	7	14	8	-5	3	4
Cc1ccc(S(=O)(=O)N(C)C[C@@H]2OCCCC[C@H](C)Oc3ccc(NC(=O)Nc4ccc(F)cc4)cc3C(=O)N([C@H](C)CO)C[C@H]2C)cc1	6	-8	0	1	-1	26*
O=C(OCC#CCSc1nnc(-c2cccc3ccccc23)o1)c1cnc[nH]1	-12	-4	25	-13	13	-12
COc1ccc(C(=O)N2CCN=C2c2ccccc2)cc1OC	11	-6	1	-3	0	26*
COc1cc(CNCCO)ccc1OCCc1ccccc1	29*	30	8	20*	5	-3
Cc1nc(NC(=O)CSc2ccc(-c3nc4ccccc4[nH]3)cn2)sc1C	-6	5	13	-14	16*	4
COc1ccc(C(=O)NNC(=O)CSc2nnc(C)n2CC2CCCO2)cc1 (centres undefined)	-3	6	2	4	0	-13
CCN1/C(=C/c2ccc3cccc(C)c3[n+]2CC)Sc2ccccc21	31*	8	10	-8	10	24
Cc1ccc(F)cc1CNC(=O)c1cc(COc2ccc3ncccc3c2)on1	43*	-1	25	-19	14	17
CCCn1c(C)cc(C(=O)COc2ccc(C)nc2[N+](=O)[O-])c1C	9	24	2	-4	13	1
CCCCN(C)c1c(C)nc2ccc(C(=O)NCc3ccc(OC)cc3)cn12	4	4	5	-2	3	-3
CC(=O)Nc1ccc(-c2ccnc3c2CC(C)(C(=O)Nc2cccc(OC(F)(F)F)c2)O3)cc1 (centres undefined)	-5	15	8	-2	2	-10
